Source: PMC7862700, “An all-to-all approach to the identification of sequence-specific readers for epigenetic DNA modifications on cytosine”

Key:
Assay in all cases: DAPPL (digital affinity profiling via proximity ligation, sequencing); 10 mM Tris-HCl pH 7.5, 50 mM NaCl, 1 mM DTT, 4% glycerol, room temperature, 30 min; GST-TFs on glutathione beads, 16-mer random dsDNA library, 0.1% formaldehyde crosslink after washing; high values mean tight binding
Conditions in all cases: protein: recombinant; tags: N-terminal GST; dsDNA, one strand shown
FLI1 = target: T1, FLI1 (Homo sapiens, UniProt Q01543 1-452)
T1 sequence: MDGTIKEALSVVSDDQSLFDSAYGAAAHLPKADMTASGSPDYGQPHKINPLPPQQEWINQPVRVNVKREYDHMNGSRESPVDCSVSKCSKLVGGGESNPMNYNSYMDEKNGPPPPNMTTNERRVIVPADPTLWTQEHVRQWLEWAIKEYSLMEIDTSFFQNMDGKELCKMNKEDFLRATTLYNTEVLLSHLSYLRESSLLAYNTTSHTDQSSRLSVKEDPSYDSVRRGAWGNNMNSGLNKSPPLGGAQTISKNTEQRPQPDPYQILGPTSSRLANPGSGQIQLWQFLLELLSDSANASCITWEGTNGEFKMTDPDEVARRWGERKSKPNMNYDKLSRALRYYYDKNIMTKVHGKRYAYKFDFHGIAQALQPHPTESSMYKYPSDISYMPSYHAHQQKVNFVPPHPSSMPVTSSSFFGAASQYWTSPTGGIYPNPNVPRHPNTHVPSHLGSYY
Outline: (§1)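 In yeast, human transcription factors were expressed with a GST fusion, then pulled down on glutathione beads and given DNA barcodes. Pooled with a tag-only sample, they were exposed to 200 nmole of a 16-mer random double-stranded DNA library (Tris/NaCl/DTT/glycerol buffer, room temperature, 30 min), washed, crosslinked with 0.1% formaldehyde, proximity-ligated using BsaI/T4 ligase for 1 h at 37 °C, PCR-amplified and read on an Illumina NextSeq500. Each hexamer's frequency of reads for a factor, divided by the matching frequency for the tag-only sample, gives the binding signal.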

ERG = target: T2, ERG (Homo sapiens, UniProt P11308 1-479)
T2 sequence: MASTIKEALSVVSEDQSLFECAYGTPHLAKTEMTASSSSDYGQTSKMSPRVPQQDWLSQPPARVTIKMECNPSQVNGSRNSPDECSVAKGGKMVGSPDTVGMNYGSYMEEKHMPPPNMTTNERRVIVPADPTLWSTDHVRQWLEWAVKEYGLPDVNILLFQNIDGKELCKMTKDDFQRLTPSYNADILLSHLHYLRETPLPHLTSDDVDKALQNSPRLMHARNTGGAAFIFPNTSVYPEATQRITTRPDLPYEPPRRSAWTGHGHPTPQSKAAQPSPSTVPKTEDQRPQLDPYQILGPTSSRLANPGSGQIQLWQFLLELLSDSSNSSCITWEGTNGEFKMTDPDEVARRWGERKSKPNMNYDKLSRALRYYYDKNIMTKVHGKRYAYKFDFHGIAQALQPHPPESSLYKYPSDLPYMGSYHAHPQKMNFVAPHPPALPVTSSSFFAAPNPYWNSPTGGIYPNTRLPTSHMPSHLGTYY
Outline: as §1

SPI1 = SPI1 (Homo sapiens, UniProt P17947 1-270)
Outline: as §1

ELK3 = target: T3, ELK3 (Homo sapiens, UniProt P41970 1-407)
T3 sequence: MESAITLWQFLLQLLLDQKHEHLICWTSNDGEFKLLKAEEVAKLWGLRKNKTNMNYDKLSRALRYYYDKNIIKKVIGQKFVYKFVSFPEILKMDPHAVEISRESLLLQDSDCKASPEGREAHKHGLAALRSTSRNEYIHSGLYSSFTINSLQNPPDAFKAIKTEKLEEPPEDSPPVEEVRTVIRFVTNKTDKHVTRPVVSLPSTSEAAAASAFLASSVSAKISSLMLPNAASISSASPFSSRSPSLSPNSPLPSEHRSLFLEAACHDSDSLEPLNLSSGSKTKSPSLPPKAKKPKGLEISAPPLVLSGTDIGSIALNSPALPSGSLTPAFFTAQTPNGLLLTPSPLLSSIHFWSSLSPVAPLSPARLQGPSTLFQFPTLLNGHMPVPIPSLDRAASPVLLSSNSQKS
Outline: as §1

SPIC = target: T4, SPIC (Homo sapiens, UniProt Q8N5J4 1-248)
T4 sequence: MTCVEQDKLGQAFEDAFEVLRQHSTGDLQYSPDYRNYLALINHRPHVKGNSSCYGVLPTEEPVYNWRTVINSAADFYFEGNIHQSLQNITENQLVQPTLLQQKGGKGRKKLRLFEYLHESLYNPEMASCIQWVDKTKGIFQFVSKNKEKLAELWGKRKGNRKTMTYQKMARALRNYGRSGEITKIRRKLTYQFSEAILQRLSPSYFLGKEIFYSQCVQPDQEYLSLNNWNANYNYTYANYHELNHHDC
Outline: as §1

ELF4 = ELF4 (Homo sapiens, UniProt Q99607 1-663)
Sequence of ELF4 (Q99607 whole entry): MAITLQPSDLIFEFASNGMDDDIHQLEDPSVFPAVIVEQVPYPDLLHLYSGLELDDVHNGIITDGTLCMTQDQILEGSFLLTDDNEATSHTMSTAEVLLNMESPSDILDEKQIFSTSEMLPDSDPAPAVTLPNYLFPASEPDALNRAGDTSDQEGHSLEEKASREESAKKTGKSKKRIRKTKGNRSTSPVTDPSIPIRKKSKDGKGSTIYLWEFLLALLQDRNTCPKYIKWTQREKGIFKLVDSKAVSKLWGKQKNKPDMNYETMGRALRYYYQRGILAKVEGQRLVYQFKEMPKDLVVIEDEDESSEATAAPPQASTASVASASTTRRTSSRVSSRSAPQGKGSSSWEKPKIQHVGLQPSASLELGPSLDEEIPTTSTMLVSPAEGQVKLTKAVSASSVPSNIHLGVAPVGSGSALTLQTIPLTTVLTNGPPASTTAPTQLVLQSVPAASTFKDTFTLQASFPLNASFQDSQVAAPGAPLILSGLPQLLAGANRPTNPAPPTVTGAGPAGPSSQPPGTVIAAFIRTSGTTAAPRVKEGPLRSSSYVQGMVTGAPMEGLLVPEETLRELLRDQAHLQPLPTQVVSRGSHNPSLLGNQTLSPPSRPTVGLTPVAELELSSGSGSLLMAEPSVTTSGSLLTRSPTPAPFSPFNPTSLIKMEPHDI
Outline: as §1

ELF3 = target: T5, ELF3 (Homo sapiens, UniProt P78545 1-371)
T5 sequence: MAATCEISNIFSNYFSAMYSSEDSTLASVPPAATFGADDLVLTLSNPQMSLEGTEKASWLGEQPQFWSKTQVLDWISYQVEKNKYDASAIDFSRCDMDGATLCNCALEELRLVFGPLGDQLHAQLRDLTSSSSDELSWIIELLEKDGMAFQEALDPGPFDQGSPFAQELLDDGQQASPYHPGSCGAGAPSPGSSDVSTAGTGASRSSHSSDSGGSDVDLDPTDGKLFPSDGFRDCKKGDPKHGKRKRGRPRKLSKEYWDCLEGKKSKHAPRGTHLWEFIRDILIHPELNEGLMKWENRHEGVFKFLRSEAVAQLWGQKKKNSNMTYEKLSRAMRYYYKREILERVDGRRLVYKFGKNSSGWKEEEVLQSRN
Outline: as §1

ETV1 = ETV1 (Homo sapiens, UniProt P50549 1-477)
Sequence of ETV1 (P50549 whole entry): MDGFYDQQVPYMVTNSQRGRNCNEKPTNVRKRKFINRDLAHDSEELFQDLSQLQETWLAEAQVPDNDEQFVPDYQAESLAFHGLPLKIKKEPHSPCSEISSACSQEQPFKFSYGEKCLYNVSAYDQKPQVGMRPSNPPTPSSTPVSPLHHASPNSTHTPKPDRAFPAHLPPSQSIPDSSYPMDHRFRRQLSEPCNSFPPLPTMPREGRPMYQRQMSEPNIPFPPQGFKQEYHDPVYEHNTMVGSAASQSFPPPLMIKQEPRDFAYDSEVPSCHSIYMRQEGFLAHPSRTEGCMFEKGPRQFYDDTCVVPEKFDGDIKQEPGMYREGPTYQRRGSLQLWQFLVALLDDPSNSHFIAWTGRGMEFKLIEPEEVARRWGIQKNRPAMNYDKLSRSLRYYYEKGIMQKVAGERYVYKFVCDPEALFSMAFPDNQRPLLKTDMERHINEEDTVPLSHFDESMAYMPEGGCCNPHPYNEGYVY
Outline: as §1

ETV3L = target: T6, ETV3L (Homo sapiens, UniProt Q6ZN32 1-361)
T6 sequence: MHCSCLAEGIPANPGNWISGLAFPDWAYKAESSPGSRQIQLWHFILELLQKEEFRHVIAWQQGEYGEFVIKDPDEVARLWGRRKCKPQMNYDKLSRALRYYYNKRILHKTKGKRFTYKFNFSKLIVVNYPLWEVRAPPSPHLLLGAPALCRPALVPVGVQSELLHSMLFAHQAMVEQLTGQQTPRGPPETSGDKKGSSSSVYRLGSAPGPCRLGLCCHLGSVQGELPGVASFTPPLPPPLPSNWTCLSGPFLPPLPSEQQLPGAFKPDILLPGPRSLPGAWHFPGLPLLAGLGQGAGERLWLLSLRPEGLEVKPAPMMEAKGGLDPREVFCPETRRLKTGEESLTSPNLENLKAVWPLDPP
Outline: as §1

ETS2 = target: T7, ETS2 (Homo sapiens, UniProt P15036 1-469)
T7 sequence: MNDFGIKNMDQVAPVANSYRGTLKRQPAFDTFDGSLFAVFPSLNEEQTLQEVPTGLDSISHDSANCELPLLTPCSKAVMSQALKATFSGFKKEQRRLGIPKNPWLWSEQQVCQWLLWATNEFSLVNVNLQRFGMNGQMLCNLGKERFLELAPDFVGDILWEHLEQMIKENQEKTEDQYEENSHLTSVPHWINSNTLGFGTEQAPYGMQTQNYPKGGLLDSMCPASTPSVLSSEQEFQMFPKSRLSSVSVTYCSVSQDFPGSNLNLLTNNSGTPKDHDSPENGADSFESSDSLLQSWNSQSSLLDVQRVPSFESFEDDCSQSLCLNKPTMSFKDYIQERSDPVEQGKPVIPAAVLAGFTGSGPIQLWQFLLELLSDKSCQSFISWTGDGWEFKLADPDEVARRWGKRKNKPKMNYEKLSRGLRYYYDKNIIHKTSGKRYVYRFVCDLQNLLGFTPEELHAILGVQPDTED
Outline: as §1

SPDEF = target: T8, SPDEF (Homo sapiens, UniProt O95238 1-335)
T8 sequence: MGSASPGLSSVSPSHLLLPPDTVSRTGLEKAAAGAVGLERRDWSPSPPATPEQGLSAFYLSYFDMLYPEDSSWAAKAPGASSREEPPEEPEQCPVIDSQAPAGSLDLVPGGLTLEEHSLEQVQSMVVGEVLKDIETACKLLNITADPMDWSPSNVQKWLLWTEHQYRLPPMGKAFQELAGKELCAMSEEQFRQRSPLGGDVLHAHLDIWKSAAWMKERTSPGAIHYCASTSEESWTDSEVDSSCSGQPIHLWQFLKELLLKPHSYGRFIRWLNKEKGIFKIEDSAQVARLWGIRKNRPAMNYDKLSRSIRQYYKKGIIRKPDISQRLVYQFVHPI
Outline: as §1

ELF5 = target: T9, ELF5 (Homo sapiens, UniProt Q9UKW6-2 1-255)
T9 sequence: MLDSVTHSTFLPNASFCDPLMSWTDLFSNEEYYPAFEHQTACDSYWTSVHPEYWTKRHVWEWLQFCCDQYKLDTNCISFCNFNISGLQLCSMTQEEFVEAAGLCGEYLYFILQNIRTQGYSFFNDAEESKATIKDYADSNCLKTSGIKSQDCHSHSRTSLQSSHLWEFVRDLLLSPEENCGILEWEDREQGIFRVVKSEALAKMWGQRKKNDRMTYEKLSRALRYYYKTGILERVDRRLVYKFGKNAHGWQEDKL
Outline: as §1

ETV3 = target: T10, ETV3 (Homo sapiens, UniProt P41162-2 1-143)
T10 sequence: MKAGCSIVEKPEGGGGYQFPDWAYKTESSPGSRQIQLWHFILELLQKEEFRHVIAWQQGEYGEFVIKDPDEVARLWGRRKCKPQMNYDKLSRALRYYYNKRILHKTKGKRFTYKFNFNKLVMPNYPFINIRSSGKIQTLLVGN
Outline: as §1

Q: Which binding signal (FLI1) does the source give for GATACA here?
A: Its binding signal is 1.03 fold enrichment (6-mer frequency, TF over GST control).

Q: And the binding signal (ERG)?
A: The binding signal was 1.03 fold enrichment (6-mer frequency, TF over GST control).

Q: And the binding signal (SPI1)?
A: Its binding signal is 1.01 fold enrichment (6-mer frequency, TF over GST control).

Q: What about the binding signal (ELK3) of the same sequence?
A: The binding signal was 1.03 fold enrichment (6-mer frequency, TF over GST control).

Q: And the binding signal (SPIC)?
A: The binding signal was 1.07 fold enrichment (6-mer frequency, TF over GST control).

Q: And the binding signal (ELF4)?
A: Its binding signal is 1.08 fold enrichment (6-mer frequency, TF over GST control).

Q: What about the binding signal (ELF3) of the same sequence?
A: Its binding signal is 1.08 fold enrichment (6-mer frequency, TF over GST control).

Q: What about the binding signal (ETV1) of the same sequence?
A: Its binding signal is 1.06 fold enrichment (6-mer frequency, TF over GST control).

Q: And the binding signal (ETV3L)?
A: The binding signal was 1.05 fold enrichment (6-mer frequency, TF over GST control).

Q: What about the binding signal (ETS2) of the same sequence?
A: The binding signal was 1.05 fold enrichment (6-mer frequency, TF over GST control).

Q: What about the binding signal (SPDEF) of the same sequence?
A: Its binding signal is 1.24 fold enrichment (6-mer frequency, TF over GST control).

Q: And the binding signal (ELF5)?
A: The binding signal was 1 fold enrichment (6-mer frequency, TF over GST control).

Q: What about the binding signal (ETV3) of the same sequence?
A: Its binding signal is 1.01 fold enrichment (6-mer frequency, TF over GST control).
